Each structure is given as a SMILES string. Records with an inconclusive call do not appear. Unmarked numbers belong to inactive results. Activity calls are given as the source filed them. Calls come from the whole dose curve; as a rule, active = well fitted inhibition curve with a large enough effect; inconclusive = small, poorly fitted or top-dose-only effect; inactive = flat fitted curve, though single readings scatter.
% is set by controls: 0 for no effect and ±100 for the full control effect.

The nature of this experiment: P-glycoprotein substrates identified in KB-8-5-11 adenocarcinoma cell line, qHTS therapeutic library screen (AID 1346987). Note: nearly all actives have a fitted effect of over 65% in size. The note with it: KB-8-5-11 (P-gp overexpressing) viability, CellTiter-Glo, 72 h; series mostly up to 44.5 µM; activity change, negative = cytotoxicity: at the top concentration. In a few lines: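 Luminescence from CellTiter-Glo, read 5 min after addition, quantified survival of KB-8-5-11 (P-gp-overexpressing) cells exposed to compounds for 72 h. AC50 was derived from concentration-response curves.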
For orientation: qHTS replaces the single test concentration by a dilution series.
As for `CC1CC(=O)C2=C(O1)OC1(C)CCC3C(C)(C)C=CC(=O)C3(C)C1C2` (stereo unspecified), the molecule was called inactive. `CCCCCCCCCCCCCCCC(=O)OCC(COC(=O)CCCCCCCCCCCCCCC)OC(=O)CCCCCCCCCCCCCCC`: the “activity change, negative = cytotoxicity” value is -9.26%. The same measure, in the same setting: the same measure for `CCOc1ccc(C(Nc2ccccn2)c2ccc3ccc(C)nc3c2O)cc1C` (stereo unspecified): 3.67%; for `CC1(C)CC[C@]2(C(=O)O[C@@H]3O[C@H](CO)[C@@H](O)[C@H](O)[C@H]3O)CC[C@]3(C)C(=CCC4[C@@]5(C)C[C@@H](O)[C@H](O)[C@@](C)(CO)C5CC[C@]43C)C2C1` (stereo partly specified): 6.32% [at 17.3 µM]. On the same count and under the same terms, the same measure for `COc1ccc([C@H]2Cc3cccc(O)c3C(=O)O2)cc1`: -3.39%; for `COc1c(C)c2c(c(O)c1C/C=C(\C)CC/C=C(\C)CCC(=O)O)C(=O)OC2`: 1.42%; for `C=C1C(=O)OC2CC(C)=C(C(C)CCCO[C@@H]3O[C@H](CO)[C@@H](O)[C@H](O)[C@H]3O)C(O)C12` (stereo partly specified): 5.68% [at 17.3 µM]. Consider `CCC(C)(O)C(O)C(=O)OCc1ccc(O[C@@H]2O[C@H](CO)[C@@H](O)[C@H](O)[C@H]2O)cc1` (stereo partly specified), for which the “activity change, negative = cytotoxicity” value was 2.42% [at 17.3 µM]. On the same count and under the same terms, the same measure for `CCC/C=C/C(=O)O[C@H]1CC(C)(C)CC2[C@]13[C@H](O)O[C@@]21CCC2[C@@]4(C)CC[C@H](O[C@@H]5O[C@H](C(=O)O)[C@@H](O)[C@H](O[C@@H]6O[C@H](CO)[C@H](O)[C@H](O)[C@H]6O[C@@H]6O[C@@H](C)[C@H](O)[C@@H](O)[C@H]6O[C@@H]6OC[C@](O)(CO)[C@H]6O)[C@H]5O[C@@H]5O[C@H](CO)[C@H](O)[C@H](O)[C@H]5O)C(C)(C)C4CC[C@@]2(C)[C@]1(C)C[C@H]3OC(C)=O` (stereo partly specified): 0.402% [at 9.29 µM]. Still for that read-out and setting: the same measure for `COc1cc(/C=C/C(=O)OC2CC(OC(C)=O)C(OC(C)=O)C3C2CCC2C(=O)OC(c4ccoc4)CC23C)ccc1O[C@@H]1O[C@H](CO)[C@@H](O)[C@H](O)[C@H]1O` (stereo partly specified): -12.1% [at 17.3 µM].

On to `CC(C)=CC/C=C(/C)[C@H]1CC[C@]2(C)[C@@H]1[C@H](O)CC1[C@@]3(C)CC[C@H](O)C(C)(C)[C@@H]3[C@@H](O[C@@H]3O[C@H](CO)[C@@H](O)[C@H](O)[C@H]3O[C@@H]3O[C@@H](C)[C@H](O)[C@@H](O)[C@H]3O)C[C@]12C` (stereo partly specified), for which the “outcome” value is “inactive [at 17.3 µM]”. In the case of `CN1CC[C@@H](NC(=O)Nc2ccc(C#N)cc2)C[C@@H]1c1nc2ccccc2[nH]1`, the “activity change, negative = cytotoxicity” value was 1.99%. On the same count and under the same terms, the same measure for `CC(=O)OC[C@]12[C@H](OC(C)=O)C(=O)[C@@H]3[C@@H](OC(C)=O)[C@@]14O[C@@]3(C)COC(=O)c1cccnc1[C@@H](C)[C@H](C)C(=O)O[C@@H]([C@H](OC(C)=O)[C@@H]2OC(C)=O)[C@]4(C)O`: 6.33% [at 17.3 µM].

With `CC(=O)OCCC(C)CCC1C(C)(O)CCC2C(C)(C)CCCC21C` (stereo unspecified), the molecule was classed as inactive. As for `O=C1N(CC2CCCCN2)CCN1c1ccccc1` (stereo unspecified), the molecule was classed as inactive.

In the case of `CC1(C)NC2N(C1=O)c1ccccc1C2(O)CC(C(=O)O)n1cnc2ccccc2c1=O` (stereo unspecified), the “outcome” value was “inactive [at 17.3 µM]”. For `CC(C)C(=O)O[C@@H]1[C@@H](O)[C@@H](O[C@H]2O[C@H](CO)[C@@H](O)[C@H](O)[C@H]2O)O[C@H](CO)[C@H]1O`, the “activity change, negative = cytotoxicity” value was 5.88% [at 17.3 µM]. For `C=C[C@H]1[C@H](O[C@@H]2O[C@H](CO)[C@@H](O)[C@H](O)[C@H]2O)OC=C2C(=O)OCC[C@]21O`, the molecule was called inactive. Take `CO[C@@H]1[C@@H](O[C@@H]2O[C@H](C)[C@@H](O[C@H]3C[C@@](C)(O)[C@@H](OC(=O)CC(C)C)[C@H](C)O3)[C@H](N(C)C)[C@H]2O)[C@@H](CC=O)C[C@@H](C)C(=O)/C=C/C2OC2C[C@@H](C)OC(=O)C[C@H]1OC(C)=O` (stereo partly specified): the “activity change, negative = cytotoxicity” value is 6.59%. As for `C[C@]12C=CC(=O)C=C1CC[C@@H]1[C@@H]2[C@@H](O)C[C@@]2(C)[C@H]1CC[C@]2(O)C(=O)COC(=O)CCC(=O)O`, the Potency result was “inactive”. Turning to `CCOC(=O)[C@H](CCc1ccccc1)N[C@@H](C)C(=O)N1C2CCCCC2C[C@H]1C(=O)O` (stereo partly specified), the molecule was called inactive. On to `COC(=O)[C@H](CC1C=NC=N1)NCC12CC3CC(CC(C3)C1)C2` (stereo partly specified), for which the “activity change, negative = cytotoxicity” value was 7.98%. With `COc1c(OC2OC(CO)C(O)C(O)C2O)ccc(O)c1C(=O)OCc1ccccc1O[C@@H]1O[C@H](CO)[C@@H](O)[C@H](O)[C@H]1O` (stereo partly specified), the “activity change, negative = cytotoxicity” value was 2.5% [at 17.3 µM]. Same read-out and setting: the same measure for `CC1CCC2(C)C(CC(O)C(O)C23CO3)C1(C)CCC1=CC(O)OC1=O` (stereo unspecified): -0.322%. `CCN[C@@H]1C[C@H](N)[C@@H](O[C@H]2OC(CN)=CC[C@H]2N)[C@H](O)[C@H]1O[C@H]1OC[C@](C)(O)[C@H](NC)[C@H]1O`: the Potency result was “inactive”.

In the case of `Cc1nn(C)c2c1C(c1ccc(C(F)(F)F)cc1)C(C#N)=C(N)O2` (stereo unspecified), the “activity change, negative = cytotoxicity” value was 7.4%.

For the origin of these results see PubChem BioAssay (NCATS).
